Prostate diff: LNCaP prostate cell differentiation activation. flow cytometry side scatter, 4 d. side scatter shift, % at 10 µM. actives 0.56% (n = 24,000). AID 795;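 active = side scatter shift above 30%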;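 note: androgen-responsive LNCaP prostate cancer cells in charcoal-stripped serum medium; percent of cells past a gate set so DMSO wells show 10% shift; higher shift means more granular cells and more differentiation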
Autofluor Jurkat: counter-screen for VLA-4 integrin: compound autofluorescence in Jurkat cells. flow cytometry; stronger effect = higher value; 1 = vehicle-only cell background. fluorescence ratio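 (tested at 10 µM compound in the well)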. actives 0.61% (n = 24,000). AID 576;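 active = fluorescence ratio above 2.44, which is 1 plus 3 SD of all ratios; inconclusive = signal too bright to measure linearly, ratio around 10 or more; inactive = fluorescence ratio below 2.44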;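 note: green fluorescence of cells measured with 488 nm excitation and 530 nm emission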
VLA-4 antagonist: blocks LDV-FITC ligand binding to Mn2+-activated human VLA-4 integrin; inhibition, % at 10 µM (by protocol); Jurkat cells, LDV-FITC binding with Mn2+, flow cytometry; 100% = Mn2+-driven binding gain fully reversed; P13612; actives 0.2% (n = 24,000);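 active = inhibition above 50%; inconclusive = compound itself fluorescent, judged against control cell fluorescence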;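 note: 0% = Mn2+ stimulated cells lacking compound and 100% = ligand binding without Mn2+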
VLA-4 agonist: allosterically activates the human VLA-4 integrin; activation, % at 10 µM (by protocol); Jurkat cells, LDV-FITC binding, flow cytometry; AID 528; 24,000 tested, under 10 active;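 active = fluorescent ligand binding to cells raised by more than 40% of the manganese-induced maximum; inconclusive = compound's own fluorescence above 85% of the ligand control signal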;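 note: 0% = ligand binding without compound and 100% = manganese-stimulated maximal binding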
FPRL1 ligand: ligands of human FPRL1, also counter-screen for FPR ligands; FPRL1-expressing cells, fluorescent ligand binding inhibition, flow cytometry; inhibition, % (concentration not given with the values); AID 441; actives 0.3% (n = 24,000);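 note: 0% = buffer alone and 100% = receptor blocker peptide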
FPR binder: human FPR ligand, with FPRL1 counter-screen. actives 0.74% (n = 24,000). inhibition, % (concentration not given with the values). FPR-expressing cells, fluorescent ligand binding, flow cytometry. P21462;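 note: 0% = buffer wells and 100% = receptor blocker peptide wells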
Target sequence (P21462 whole entry, looked up): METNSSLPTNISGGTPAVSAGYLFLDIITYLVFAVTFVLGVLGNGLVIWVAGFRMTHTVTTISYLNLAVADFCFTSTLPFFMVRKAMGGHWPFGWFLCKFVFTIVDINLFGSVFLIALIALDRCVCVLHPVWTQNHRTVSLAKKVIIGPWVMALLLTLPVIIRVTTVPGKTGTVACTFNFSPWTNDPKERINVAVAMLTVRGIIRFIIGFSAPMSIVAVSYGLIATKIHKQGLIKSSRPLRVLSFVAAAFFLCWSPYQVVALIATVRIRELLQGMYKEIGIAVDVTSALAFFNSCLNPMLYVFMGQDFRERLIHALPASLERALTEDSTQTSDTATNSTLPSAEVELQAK
The depositor's hits bear a star; ? = inconclusive; . = no result shown. Sampled rows, rich in hits. Any-hit rate of the full collection: about 2.4%. Cut-off read from the data, not from the text of the source, unless noted: active = inhibition above about 30%; inconclusive = no clear call, values can overlap the other calls; inactive = below that.

SMILES | Prostate diff | Autofluor Jurkat | VLA-4 antagonist | VLA-4 agonist | FPRL1 ligand | FPR binder
CCOC(=O)Cc1cc(=O)n2[nH]c(C)c(-c3ccccc3)c2n1 | . | . | . | . | 26 | 51*
O=c1c2cc(N3CCOCC3)ccc2[nH]c(=S)n1CCCN1CCN(c2ccccc2F)CC1 | 1 | 1.1 | 12 | -4 | -1 | -3
Cc1cc(C)n2nnnc2c1C#N | 37* | 0.88 | -24 | 8 | -8 | 2
CCC(NC(=O)Nc1cc(OC)c(OC)c(OC)c1)(C(F)(F)F)C(F)(F)F | 12 | 0.99 | -25 | 1 | 55* | 45*
CC1=C(C)C(=O)NC(Nc2nc(C)c3cc(C)cc(C)c3n2)N1 (configuration not stated) | 4 | 1.1 | -12 | -4 | -2 | -2
CC1=C(C(=O)N2CCc3ccccc32)C2(CCC(C)CC2)OC1=O (configuration not stated) | 6 | 6* | ? | ? | -25 | -26
O=C(Cn1c(=O)oc2ccccc21)N1CCN(c2ccccc2)CC1 | 11 | 2.5* | ? | ? | 4 | 22
COc1ccc(/C(O)=C2\C(=O)C(=O)N(CCN(C)C)C2c2cccc(OC)c2OC)cc1 (configuration not stated) | . | . | . | . | -13 | -17
Cc1oc(-c2ccc(Cl)cc2)nc1CN1CCC(C(=O)NCCCN2CCCC2=O)CC1 | 7 | 1.1 | 6 | 2 | 2 | -5
Cc1oc(-c2cccc(Cl)c2)nc1CN1CCC(C(=O)N2CCN(c3ccccc3F)CC2)CC1 | 34* | 1.2 | 18 | -7 | 0 | 0
CCN1CCN(CCNC(=O)C2CCN(Cc3nc(-c4ccc(Cl)cc4)oc3C)CC2)CC1 | 44* | 0.96 | ? | ? | 2 | -9
COCCNC(=O)C1CCCN(c2nn3c(=O)cc(C)nc3s2)C1 (configuration not stated) | 13 | 1.1 | 3 | -2 | 1 | -5
CCOC(=O)c1sc(NC(=O)CCn2nnc3ccccc32)c(C(=O)OCC)c1C | 20 | 1.2 | -4 | -4 | 2 | 3
Cc1nnc(SCc2cnc(-c3ccccc3)o2)[nH]c1=O | 9 | 1.1 | -18 | 7 | 52* | 63*
COCCCN1C(=O)C(=O)/C(=C(/O)c2ccccc2)C1c1ccc2c(c1)OCO2 (configuration not stated) | . | . | . | . | 0 | 54*
O=C(c1ccccc1)c1ccc(N2CCNCC2)cc1 | 41* | 1.1 | -9 | 2 | 1 | -6
COc1ccc(-c2ccc(-c3noc(-c4ccccc4)n3)c(OC)n2)cc1 | 34* | 1 | -5 | 6 | -5 | 1
COc1ccc(-c2cn3c(C)c(C(=O)Nc4cccc(C)n4)sc3n2)cc1 | 9 | 1.6 | ? | ? | -9 | 1
Cc1cc(O)c(-c2cc(C(=O)Nc3ccc(S(=O)(=O)N4CCOCC4)cc3)[nH]n2)cc1C | 27 | 1.1 | 56* | -24 | 2 | -2
O=C(c1cc2c(=O)oc3ccccc3c2s1)N1CCN(c2ncccn2)CC1 | 8 | 1.1 | ? | ? | -1 | 0
Cc1ccccc1-c1nc(CN2CCC(C(=O)NCCCN3CC(C)CC(C)C3)CC2)c(C)o1 (configuration not stated) | 75* | 1 | 1 | 3 | 3 | 1
Cc1oc(-c2ccc(Cl)cc2)nc1CN1CCC(C(=O)N2CCc3ccccc3C2)CC1 | 11 | 1.3 | ? | ? | -10 | -3
CCc1ccc(-c2nc(CN3CCC(C(=O)NCCc4ccc(OC)c(OC)c4)CC3)c(C)o2)cc1 | 32* | 1.2 | ? | ? | 0 | 0
Cc1cccc(NC(=O)c2sc3nc(-c4ccc(F)cc4)cn3c2C)n1 | 26 | 5.1* | ? | ? | 12 | -2
CCOC(=O)c1cc(S(=O)(=O)N2CCN(C(=O)OCC)CC2)cn1C | 10 | 1.1 | 16 | -11 | -5 | -3
SMILES | Prostate diff | Autofluor Jurkat | VLA-4 antagonist | VLA-4 agonist | FPRL1 ligand | FPR binder
Cc1cc(C)n(-c2nc3c(c(=O)n(Cc4ccc(Cl)c(Cl)c4)c(=O)n3C)n2C)n1 | 10 | 1 | 4 | -6 | -2 | -4
Cc1ccc2nc(NC3=NCN(Cc4ccco4)CN3)nc(C)c2c1 | 4 | 3.5* | ? | ? | 1 | -10
O=c1nc(N2CCCC2)nc(Nc2ccccc2)[nH]1 | 12 | 1.2 | -23 | 2 | 4 | 0
COc1nc(-c2ccc(Cl)cc2)ccc1-c1noc(-c2ccncc2)n1 | 8 | 1.1 | -12 | 0 | -4 | 0
O=C(NCCN1CCOCC1)c1nn2c(c1Cl)NC(c1ccccc1)CC2C(F)(F)F (configuration not stated) | 11 | 1 | -4 | 4 | 2 | 2
Cc1ccccc1-c1nc(CN2CCC(C(=O)NCCCN3CCCC3)CC2)c(C)o1 | 65* | 1 | 16 | 0 | 1 | 3
CCN1CCCC1CNC(=O)C1CCN(Cc2nc(-c3cccc(Br)c3)oc2C)CC1 (configuration not stated) | 63* | 1 | -1 | 4 | -6 | -1
Cc1ccc2nc(NC(=O)C3CCCN(S(=O)(=O)c4cccc5nonc45)C3)sc2c1 (configuration not stated) | 5 | 3.1* | ? | ? | -3 | -3
CN1CCc2c(sc3c2C(=O)NC(c2ccc(-c4cccc(Cl)c4)o2)N3)C1 (configuration not stated) | 5 | 9.9* | 0 | ? | -24 | -18
C=CCn1c(NC(=O)c2ccccc2)c(C#N)c2nc3ccccc3nc21 | . | . | . | . | 32* | ?
COC(=O)c1sc(N2C(=O)C(O)=C(C(=O)c3ccc(C)o3)C2c2ccc(F)cc2)nc1C (configuration not stated) | 15 | 3.8* | ? | ? | -8 | 5
Cc1cccc(NC(=O)c2sc3nc(-c4ccccc4)cn3c2C)n1 | 9 | 3.4* | ? | ? | -15 | -9
O=C(Nc1ccc(Nc2ccccc2)cc1)c1ccc(Br)o1 | . | . | . | . | 34* | 18
Cc1nnc(SCC(C)C)[nH]c1=O | 14 | 1.1 | ? | ? | 0 | -4
OC(COc1ccc(OCC(O)CN2CCCCCC2)cc1)CN1CCCCCC1 (configuration not stated) | 2 | 0.97 | 1 | -9 | -1 | 4
Cc1cc(=O)n2nc(N3CCCC(C(=O)NCCCN4CCc5ccccc5C4)C3)sc2n1 (configuration not stated) | 38* | 1.1 | 1 | 0 | -1 | -2
COc1ccccc1Oc1c(C)oc2c(CN(C)C)c(O)ccc2c1=O | . | . | . | . | 30* | 22

Assay outcomes: PubChem, NMMLSC
